The values below come from PubChem BioAssay (NCATS).

Inconclusive results are not listed. The source made the active and inactive calls. Unless noted, calls follow the shape of the dose curve; as a rule, active = well fitted curve in the direction sought with a large enough effect; inconclusive = small, poorly fitted or top-dose-only effect, or another doubt; inactive = no such curve, though single readings can be large; an effect the other way counts as inactive or inconclusive.

For assay [1], the target named is Lysosomal acid glucosylceramidase (Homo sapiens) (UniProt P04062). The experiment in a line: Glucocerebrosidase-p2 (AID 348; in the data active = potency below about 10 µM; also: potency is read from the fitted curve at half-maximal effect). The following applies: purified GBA, blue fluorogenic substrate, 40 min. The procedure, abridged: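 Normal human glucocerebrosidase (0.2 nM) with blue fluorogenic substrate (80 uM final) in citrate/phosphate pH 5.9 with 10mM sodium taurocholate, 0.01% tween-20; 40 min RT, NaOH/glycine stop; fluorescence Ex 365/Em 440; AC50 from a titration from 0.6 nM upwards.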
Lysosomal acid glucosylceramidase (Homo sapiens), sequence (P04062 whole entry, looked up): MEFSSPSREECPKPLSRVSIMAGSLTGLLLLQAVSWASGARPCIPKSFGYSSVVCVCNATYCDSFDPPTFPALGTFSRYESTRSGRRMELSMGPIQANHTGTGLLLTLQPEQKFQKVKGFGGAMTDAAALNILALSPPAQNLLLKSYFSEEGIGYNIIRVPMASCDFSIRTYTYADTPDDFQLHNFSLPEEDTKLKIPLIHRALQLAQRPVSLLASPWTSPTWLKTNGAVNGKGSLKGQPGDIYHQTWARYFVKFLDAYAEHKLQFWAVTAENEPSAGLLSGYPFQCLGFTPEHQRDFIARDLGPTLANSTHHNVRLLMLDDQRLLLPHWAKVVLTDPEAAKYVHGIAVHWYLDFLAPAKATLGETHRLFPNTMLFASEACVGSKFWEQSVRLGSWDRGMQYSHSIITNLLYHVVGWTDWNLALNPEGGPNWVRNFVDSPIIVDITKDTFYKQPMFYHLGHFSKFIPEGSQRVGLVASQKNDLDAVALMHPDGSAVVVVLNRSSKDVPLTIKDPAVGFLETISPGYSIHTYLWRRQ

A short description of assay [2]: AP1 Signaling Pathway (AID 357; active = well fitted curve in either direction with a large enough effect, not every such curve was filed as active;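 also: ME-180 reporter cells stimulated with EGF at its EC50 level; % is scaled to controls: 0 for no effect and ±100 for the full control effect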). To be noted: ME-180 AP-1-bla reporter, EGF-induced, beta-lactamase ratio, 5 h; at 7.69 µM (top of the series) unless noted. Summed up:
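AP-1-bla ME-180 cells, Opti-MEM + 0.5% dialyzed FBS, plated overnight 37 °C. Cpd titration + EC50 EGF, 5 h 37 °C. CCF4 2.5 h RT; ex 405, em 460/530 ratio → %activity, AC50.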

Assay [3] has as its target Cytochrome P450 1A2 (Homo sapiens) (UniProt P05177). Kind of assay: p450-cyp1a2 (AID 410; calls by dose curve; also: potency is read from the fitted curve at half-maximal effect). To be noted: recombinant CYP1A2, luciferin-ME demethylation, luminescence; series mostly up to 57 µM. The procedure, abridged:
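Read-out is luminescence from luciferin produced by CYP1A2 demethylation of Luciferin-ME (100uM, at Km). Detection reagent stopped the 60 min NADPH-dependent reaction; signals were normalized to 57 uM furafylline.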

The nature of assay [4]: NFAT Signaling Pathway (AID 444; active = well fitted curve in either direction with a large enough effect, not every such curve was filed as active;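 also: carbachol stimulus at about its EC50 of 1 µM final; % is scaled to controls: 0 for no effect and ±100 for the full control effect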). To be noted: Jurkat NFAT-bla M1, carbachol, beta-lactamase ratio, 5 h; at 7.69 µM (top of the series) unless noted. The procedure, abridged: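 Jurkat cells carrying an NFAT-driven β-lactamase reporter and co-transfected muscarinic M1 receptor were treated with compound plus carbachol (1 uM final, an EC50 level) for 5 h at 37 °C. CCF4 loading followed for 1 h at RT; 460/530 nm ratio gave %activity.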

Assay [5] can be described thus: Stat Signaling Pathway (AID 446; active = well fitted curve in either direction with a large enough effect, not every such curve was filed as active;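 also: ME-180 cervical cancer cells given 40 pM IL-6 alongside compound; SIE-controlled beta-lactamase reporter measured as 460/530 nm FRET emission ratio; % is scaled to controls: 0 for no effect and ±100 for the full control effect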). To be noted: ME-180 SIE beta-lactamase reporter, IL-6 stimulated, 5 h; at 7.69 µM (top of the series) unless noted. The procedure, abridged:
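Overnight-plated ME-180 cells bearing a STAT Inducible Element beta-lactamase reporter; 5 h co-exposure to compound and 40 pM IL-6; values normalized to 300 pM IL-6 and 125 nM JAK inhibitor controls.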

Assay [6] deals with Glucocorticoid receptor (Homo sapiens) (UniProt P04150). Kind of assay: GR-GFP Redistribution (AID 450;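 active = compounds whose dose series gives a full or clear partial fitted curve of increased nuclear translocation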; also: potency is read from the fitted curve at half-maximal effect). The following applies: U2OS GR-GFP nuclear translocation, laser cytometry, 2 h.
Glucocorticoid receptor (Homo sapiens), sequence (P04150 whole entry, looked up): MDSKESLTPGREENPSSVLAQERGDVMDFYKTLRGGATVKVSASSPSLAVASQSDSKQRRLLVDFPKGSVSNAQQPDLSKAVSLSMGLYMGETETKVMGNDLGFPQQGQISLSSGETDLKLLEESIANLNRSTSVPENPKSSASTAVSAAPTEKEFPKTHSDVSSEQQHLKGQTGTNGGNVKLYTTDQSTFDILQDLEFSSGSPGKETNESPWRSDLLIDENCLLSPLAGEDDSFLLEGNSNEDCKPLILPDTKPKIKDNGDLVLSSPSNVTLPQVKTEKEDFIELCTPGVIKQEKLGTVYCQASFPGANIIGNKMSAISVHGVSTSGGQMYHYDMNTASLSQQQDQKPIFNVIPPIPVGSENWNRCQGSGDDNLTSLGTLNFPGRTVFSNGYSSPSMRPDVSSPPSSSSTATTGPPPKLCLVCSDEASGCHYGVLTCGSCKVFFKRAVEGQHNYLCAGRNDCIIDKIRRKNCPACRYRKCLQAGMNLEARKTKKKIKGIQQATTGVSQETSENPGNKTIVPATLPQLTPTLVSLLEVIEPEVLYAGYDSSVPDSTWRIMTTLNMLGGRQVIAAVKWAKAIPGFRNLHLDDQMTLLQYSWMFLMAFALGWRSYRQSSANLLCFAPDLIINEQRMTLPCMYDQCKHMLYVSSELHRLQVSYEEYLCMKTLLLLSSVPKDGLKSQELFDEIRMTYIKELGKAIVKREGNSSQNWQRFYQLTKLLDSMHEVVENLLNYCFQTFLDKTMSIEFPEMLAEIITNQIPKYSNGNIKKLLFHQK
For assay [7] the target is unchanged. The experiment in a line: GR-EFC Redistribution (AID 451; calls by dose curve; also: potency is read from the fitted curve at half-maximal effect). The following applies: CHO-K1 GR-EFC translocation, beta-gal luminescence, 2 h. The procedure, abridged:
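CHO-K1 cells stably expressing nuclear-localized β-gal enzyme acceptor and GR fused C-terminally to the enzyme donor fragment; ligand-driven nuclear translocation restores β-gal by complementation. Compounds titrated up to 46 uM final, 2 h at 37 °C; luminescence read.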

In assay [8] the target is Mitogen-activated protein kinase 10 (Mus musculus) (UniProt Q61831). The experiment in a line: JNK3 AlphaScreen Assay (AID 530; active = well fitted curve in either direction with a large enough effect, not every such curve was filed as active;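 also: kinase came from lysate of stimulated human HepG2 cells; % is scaled to controls: 0 for no effect and ±100 for the full control effect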). To be noted: JNK3 lysate, c-Jun phosphorylation; series mostly up to 57.1 µM. Summed up: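 Biotinylated GST-cJun(1-79) served as substrate for JNK3 in HepG2 lysates stimulated with IL-1beta and TNF-alpha. ATP was 10 uM final, pH 7.6. Ser73 phosphorylation was quantified by AlphaScreen (680 nm excitation).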
In general terms: Alpha assays give light when donor and acceptor beads are brought close together.

The target of assay [9] is Cytochrome P450 3A4 (Homo sapiens) (UniProt P08684). The experiment in a line: qHTS Assay for Inhibitors and Substrates of Cytochrome P450 3A4 (AID 884). Also: potency is read from the fitted curve at half-maximal effect; nearly all actives have a fitted effect of over 50% in size. The following applies: recombinant CYP3A4, Luciferin-PPXE luminescence; series mostly up to 57.1 µM. The procedure, abridged: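 Luminescent readout of luciferin produced by CYP3A4 (20 nM) dealkylation of Luciferin-PPXE, 25 uM (its KM). NADPH-driven reaction ran 60 min at RT after 10 min compound preincubation; data scaled to 57 uM ketoconazole as 100% inhibition.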
Cytochrome P450 3A4 (Homo sapiens), sequence (P08684 whole entry, looked up): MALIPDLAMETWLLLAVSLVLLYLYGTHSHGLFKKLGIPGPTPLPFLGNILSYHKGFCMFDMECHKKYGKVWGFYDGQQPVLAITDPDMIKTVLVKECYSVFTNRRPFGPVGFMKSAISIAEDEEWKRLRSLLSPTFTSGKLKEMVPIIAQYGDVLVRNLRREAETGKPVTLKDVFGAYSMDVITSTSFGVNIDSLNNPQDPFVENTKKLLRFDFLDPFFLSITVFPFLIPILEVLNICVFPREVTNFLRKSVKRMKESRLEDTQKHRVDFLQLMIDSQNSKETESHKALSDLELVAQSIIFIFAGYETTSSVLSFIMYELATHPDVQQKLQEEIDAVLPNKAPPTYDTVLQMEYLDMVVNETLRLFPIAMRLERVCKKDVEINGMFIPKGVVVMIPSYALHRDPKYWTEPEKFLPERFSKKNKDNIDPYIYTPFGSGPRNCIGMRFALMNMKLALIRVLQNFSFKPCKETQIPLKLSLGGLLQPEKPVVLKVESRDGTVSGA

Assay [10] has the same target. Kind of assay: qHTS Assay for Activators of Cytochrome P450 3A4 (AID 885). Also: nearly all actives have a fitted effect of over 65% in size. The following applies: recombinant CYP3A4, Luciferin-PPXE luminescence, 60 min; series mostly up to 57.1 µM. Summed up:
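Using 20nM recombinant human CYP3A4 in potassium phosphate (200mM), substrate Luciferin-PPXE at 25uM, luminescent luciferin detection followed a 60-min RT NADPH reaction; data scaled to 57 uM ketoconazole.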
Background: qHTS replaces the single test concentration by a dilution series.

Assay [11] has as its target Cytochrome P450 2C19 (Homo sapiens) (UniProt P33261). The experiment in a line: qHTS Assay for Inhibitors and Substrates of Cytochrome P450 2C19 (AID 899). Also: nearly all actives have a fitted effect of over 60% in size. Also: potency is read from the fitted curve at half-maximal effect. To be noted: recombinant CYP2C19, luciferin-H EGE luminescence; series mostly up to 57.1 µM. Summed up: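 In 50mM KPO4, the reaction held 5nM enzyme and KM-level (10uM) Luciferin-H EGE; it ran 60 min at 37C after NADPH regeneration and a 10 min compound preincubation. Luminescence values were scaled to 57uM ketoconazole as complete inhibition.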

Assay [12] in a line: qHTS Assay for Lipid Storage Modulators (AID 1519; calls by dose curve). To be noted: Drosophila S3 cells, BODIPY lipid droplet/cell ratio, laser cytometry, cells loaded with oleic acid; for activity change, negative = inhibition: at 57.5 µM (top of the series). The procedure, abridged: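 Cells seeded at 5,000 per well were treated with compounds over a concentration series and loaded with oleic acid (400 uM, as added). Lipid droplet fluorescence (488 nm excitation, 500-530 nm channel) was read by laser-scanning cytometry and normalized to 20 uM Triacsin C.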

For assay [13], the target named is Dual specificity protein kinase CLK4 (Homo sapiens) (UniProt Q9HAZ1). The experiment in a line: qHTS Assay for Inhibitors of CDC-like Kinase 4 (Kinase-Glo Assay) (AID 1770). Also: nearly all actives have a fitted effect of over 65% in size. Also: potency is read from the fitted curve at half-maximal effect. The following applies: recombinant Clk4, Kinase-Glo ATP depletion luminescence; series mostly up to 66.7 µM. Summed up: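 Inhibition was judged from remaining ATP, measured by Ultra-Glo luciferase bioluminescence after Clk4 (25 nM) had acted on RS peptide at 1 uM ATP for 4.5 hours, room temperature.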
Dual specificity protein kinase CLK4 (Homo sapiens), sequence (Q9HAZ1 whole entry, looked up): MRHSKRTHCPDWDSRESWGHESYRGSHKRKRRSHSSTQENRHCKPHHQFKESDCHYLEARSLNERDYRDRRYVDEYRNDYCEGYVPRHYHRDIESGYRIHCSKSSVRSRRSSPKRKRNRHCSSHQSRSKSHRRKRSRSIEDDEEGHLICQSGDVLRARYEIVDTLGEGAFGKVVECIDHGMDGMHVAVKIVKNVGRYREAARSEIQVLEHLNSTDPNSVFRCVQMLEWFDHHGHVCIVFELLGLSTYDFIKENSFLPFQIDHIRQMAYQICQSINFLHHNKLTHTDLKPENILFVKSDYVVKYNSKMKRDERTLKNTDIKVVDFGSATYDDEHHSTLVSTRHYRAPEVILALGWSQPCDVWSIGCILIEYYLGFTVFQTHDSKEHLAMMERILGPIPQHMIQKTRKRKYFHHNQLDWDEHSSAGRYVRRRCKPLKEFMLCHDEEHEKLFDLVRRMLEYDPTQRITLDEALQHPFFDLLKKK

Assay [14] has the same target. The experiment in a line: qHTS Assay for Inhibitors of CDC-like Kinase 4 (ADP-FP Assay) (AID 1795). Also: nearly all actives have a fitted effect of over 60% in size. Also: potency is read from the fitted curve at half-maximal effect. To be noted: Transcreener ADP fluorescence polarization; series mostly up to 50 µM. The procedure, abridged: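 Inhibition of ADP formation by 6.25 nM Clk4 is measured using 1 uM ATP and 100 uM RS repeat peptide over one hour. Produced ADP displaces a fluorescent tracer from antibody, lowering polarization.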

Assay [15] addresses Ubiquitin carboxyl-terminal hydrolase 1 (Homo sapiens) (UniProt O94782). Kind of assay: Inhibitors of USP1/UAF1: Pilot qHTS (AID 504865).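 Also: rhodamine fluorescence freed from ubiquitin-rhodamine substrate followed over time; top concentration of the series differs between compounds; % is scaled to controls: 0 for no effect and ±100 for the full control effect; nearly all actives have a fitted effect of over 35% in size.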 To be noted: purified USP1/UAF1, Ub-rhodamine cleavage fluorescence; series mostly up to 54.9 µM. The procedure, abridged: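 Kinetic fluorescence assay: 1nM USP1/UAF1, 15 min compound preincubation, then 150nM Ub-Rho; 480/540 nm.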
Assay [16] can be described thus: Primary qHTS for small molecule stabilizers of the endoplasmic reticulum resident proteome: Secreted ER Calcium Modulated Protein (SERCaMP) assay (AID 1508630). Also: % is scaled to controls: 0 for no effect and ±100 for the full control effect. To be noted: SH-SY5Y GLuc-SERCaMP (Gaussia luciferase released on ER calcium loss) secretion, thapsigargin, luminescence; series mostly up to 38.4 µM. Summed up:
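The SH-SY5Y reporter protocol was run at 3 concentrations up to 38.3 uM (primary) or 11 concentrations (follow-up): 16 h compound, 100 nM thapsigargin for 4 h, then extracellular luciferase luminescence.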

Assay [17] deals with 3',5'-cyclic-AMP phosphodiesterase 4B (Homo sapiens) (UniProt Q07343). The experiment in a line: qHTS Assay for Inhibitors of PDE-IV (AID 607; active = well fitted activation curve with a large enough effect in the main read-out, with a control signal flat, not every such curve was filed as active; also: % of control where 0% means no effect). The following applies: HEK293 ACTOne CNG channel cells, membrane potential fluorescence; series mostly up to 22.9 µM. The procedure, abridged: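 Live HEK293 cells with a modified cyclic nucleotide-gated (CNG) channel report intracellular cAMP via membrane-potential dye fluorescence (ex 535/em 590 nm). Endogenous PDE-IV was targeted. Compounds were tested at up to 22.9 uM final; RO 20-1724 100 uM served as control.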
3',5'-cyclic-AMP phosphodiesterase 4B (Homo sapiens), sequence (Q07343 whole entry, looked up): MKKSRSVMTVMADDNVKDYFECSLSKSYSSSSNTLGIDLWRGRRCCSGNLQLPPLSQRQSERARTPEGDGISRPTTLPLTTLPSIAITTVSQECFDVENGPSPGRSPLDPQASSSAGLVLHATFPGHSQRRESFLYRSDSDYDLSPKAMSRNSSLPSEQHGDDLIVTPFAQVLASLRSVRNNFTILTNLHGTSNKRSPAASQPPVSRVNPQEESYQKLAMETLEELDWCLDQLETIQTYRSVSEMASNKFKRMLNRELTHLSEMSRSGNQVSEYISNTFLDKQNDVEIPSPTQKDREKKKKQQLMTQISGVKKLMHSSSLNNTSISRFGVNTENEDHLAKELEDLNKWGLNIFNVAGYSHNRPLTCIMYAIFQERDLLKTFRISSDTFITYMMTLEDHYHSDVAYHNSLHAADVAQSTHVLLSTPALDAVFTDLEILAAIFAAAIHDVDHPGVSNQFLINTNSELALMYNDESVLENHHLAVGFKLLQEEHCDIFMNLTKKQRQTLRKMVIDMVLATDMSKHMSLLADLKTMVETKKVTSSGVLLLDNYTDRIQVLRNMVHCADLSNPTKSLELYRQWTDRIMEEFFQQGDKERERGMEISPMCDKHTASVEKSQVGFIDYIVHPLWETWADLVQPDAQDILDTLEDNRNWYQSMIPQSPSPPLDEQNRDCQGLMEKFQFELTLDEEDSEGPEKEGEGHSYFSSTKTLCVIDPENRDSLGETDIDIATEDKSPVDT

Assay [18] is described as follows: qHTS Assay for Identification of Small Molecule Agonists for Hypoxia Response Element Signaling Pathway (AID 914; active = well fitted activation curve with a large enough effect in the signal ratio, with a control signal flat, not every such curve was filed as active; the % refers to the signal ratio; also: potency is read from the fitted curve at half-maximal effect). To be noted: ME-180 (cervical carcinoma) HRE-bla reporter, beta-lactamase ratio, CoCl2, 17 h; activation: stronger effect = higher value. Summed up:
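Positive modulation of EC50 CoCl2-induced hypoxia response element signaling is measured in ME-180 cells with a beta-lactamase reporter. Compounds are titrated, incubation runs 17 hours, and %Activity derives from the blue/green ratio.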

Setting [19] is: measured here: cell count channel max response.
Setting [20] is: measured here: lipid channel max response.

Ubiquitin carboxyl-terminal hydrolase 1 (Homo sapiens), sequence (O94782 whole entry, looked up): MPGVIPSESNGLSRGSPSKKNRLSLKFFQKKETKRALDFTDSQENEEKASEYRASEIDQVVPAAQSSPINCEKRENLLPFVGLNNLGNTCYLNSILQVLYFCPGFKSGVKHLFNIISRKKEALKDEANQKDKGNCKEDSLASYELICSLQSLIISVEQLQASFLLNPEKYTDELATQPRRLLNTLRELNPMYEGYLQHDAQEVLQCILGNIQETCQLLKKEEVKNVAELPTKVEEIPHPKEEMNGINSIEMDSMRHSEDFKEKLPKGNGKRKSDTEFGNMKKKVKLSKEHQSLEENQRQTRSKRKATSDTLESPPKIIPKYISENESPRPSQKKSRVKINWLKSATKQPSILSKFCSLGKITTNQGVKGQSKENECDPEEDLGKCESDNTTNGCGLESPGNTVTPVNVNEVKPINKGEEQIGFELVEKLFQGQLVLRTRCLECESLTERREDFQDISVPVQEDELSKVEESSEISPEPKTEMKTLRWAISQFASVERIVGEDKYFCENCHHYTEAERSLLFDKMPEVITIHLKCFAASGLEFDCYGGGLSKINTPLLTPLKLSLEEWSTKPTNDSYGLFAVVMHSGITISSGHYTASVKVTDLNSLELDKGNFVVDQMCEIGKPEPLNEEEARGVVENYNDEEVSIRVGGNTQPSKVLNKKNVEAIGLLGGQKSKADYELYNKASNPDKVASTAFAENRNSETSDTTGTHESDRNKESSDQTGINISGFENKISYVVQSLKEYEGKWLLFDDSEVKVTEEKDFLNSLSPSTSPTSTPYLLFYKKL
Cytochrome P450 1A2 (Homo sapiens), sequence (P05177 whole entry, looked up): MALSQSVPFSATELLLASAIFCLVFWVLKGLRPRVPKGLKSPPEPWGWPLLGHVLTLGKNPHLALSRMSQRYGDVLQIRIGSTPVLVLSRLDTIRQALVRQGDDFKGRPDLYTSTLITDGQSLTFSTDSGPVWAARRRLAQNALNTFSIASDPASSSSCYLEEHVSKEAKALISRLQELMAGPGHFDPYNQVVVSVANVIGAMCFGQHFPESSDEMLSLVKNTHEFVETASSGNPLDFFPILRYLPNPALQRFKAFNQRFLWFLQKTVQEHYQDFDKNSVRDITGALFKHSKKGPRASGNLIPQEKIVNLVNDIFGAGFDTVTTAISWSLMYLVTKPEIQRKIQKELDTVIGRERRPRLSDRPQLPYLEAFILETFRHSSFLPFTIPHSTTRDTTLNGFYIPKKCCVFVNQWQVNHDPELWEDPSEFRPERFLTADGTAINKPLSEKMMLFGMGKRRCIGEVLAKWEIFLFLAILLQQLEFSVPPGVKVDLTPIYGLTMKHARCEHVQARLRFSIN
Cytochrome P450 2C19 (Homo sapiens), sequence (P33261 whole entry, looked up): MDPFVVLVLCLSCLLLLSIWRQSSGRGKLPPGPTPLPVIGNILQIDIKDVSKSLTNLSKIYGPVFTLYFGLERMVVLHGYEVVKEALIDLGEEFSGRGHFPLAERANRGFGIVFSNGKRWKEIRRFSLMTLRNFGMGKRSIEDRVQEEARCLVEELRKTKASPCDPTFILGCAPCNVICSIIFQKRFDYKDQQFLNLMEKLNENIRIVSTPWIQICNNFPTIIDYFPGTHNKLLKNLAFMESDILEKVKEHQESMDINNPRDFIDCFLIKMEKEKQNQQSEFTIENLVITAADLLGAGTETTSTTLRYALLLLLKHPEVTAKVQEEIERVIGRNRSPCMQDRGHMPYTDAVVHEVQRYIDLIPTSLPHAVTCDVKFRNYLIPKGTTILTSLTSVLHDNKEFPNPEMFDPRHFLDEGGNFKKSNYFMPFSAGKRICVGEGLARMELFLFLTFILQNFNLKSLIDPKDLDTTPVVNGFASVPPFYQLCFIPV

`Cc1ccccc1-c1cncnc1NCc1cccs1`: the Potency was > 11.4 µM (inactive) in assay [1]; 3.16 µM (active) in assay [3]; > 46 µM (inactive) in assay [6]; > 46 µM (inactive) in [7]; 0.501 µM (active) in assay [9]; 0.794 µM (active) in assay [11]. The activity change, negative = inhibition in assay [2] is 1.41% (inactive); in [4], 2.62% (inactive); in assay [12] it was 5.75% (inactive). In assay [5], the activity, negative = inhibition was 3.53% (inactive). In assay [8], the result was inactive. Besides, the Potency result in assay [10], in assay [13], in [14], in assay [15] and in assay [16] was “inactive” each time. For the same molecule, the max response in [12] (setting [19]) was determined as 11.6%; in [12] (setting [20]), 15.6%.
Regarding `CCNc1ncc2nc(C)c(=O)n(CCC#N)c2n1`, the results for the Potency in [1], in [6] and in assay [7] were > 11.4 µM (inactive), > 9.22 µM (inactive) and > 46 µM (inactive), respectively. For the same molecule, the activity change, negative = inhibition is -5.37% (inactive) in [2], 8.37% (inactive) in [4] and 3.22% (inactive) in assay [12]. Further, the activity, negative = inhibition in assay [5] was -4.05% (inactive). In addition, the outcome in assay [8] was inactive. In addition, the Potency entry in assay [17], in [13], in assay [14] and in assay [16] was “inactive” each time. The max response is -0.74% in assay [12] (setting [19]) and 2.02% in [12] (setting [20]).
As for `c1ccc(CNc2cc(-c3cccnc3)ncn2)cc1`, the Potency in assay [1] was > 11.4 µM (inactive); in [6], > 46 µM (inactive); in assay [7] it was > 46 µM (inactive); in assay [13] it was 10 µM (active); in assay [14], 5.01 µM (active). Besides, the activity change, negative = inhibition is 1.27% (inactive) in [2], 15.4% (inactive) in [4] and 7.56% (inactive) in [12]. In addition, the activity, negative = inhibition in assay [5] was 14.9% (inactive). The outcome in assay [8] was inactive. For the same molecule, the figures for the max response in [12] (setting [19]) and in assay [12] (setting [20]) were 11.5% and 21.7%, respectively. Also, the Potency entry in assay [16] is “inactive”.
For the molecule `CN1CCN(c2ncc3ncc(=O)n(CCC#N)c3n2)CC1`, the Potency was > 11.4 µM (inactive) in assay [1], 31.6 µM (active) in assay [3], > 9.22 µM (inactive) in assay [6] and > 46 µM (inactive) in assay [7]. Also, the activity change, negative = inhibition was -10.2% (inactive) in assay [2], -4.67% (inactive) in [4] and 6.98% (inactive) in assay [12]. The activity, negative = inhibition in [5] was -3.39% (inactive). The result in assay [8] was inactive. Moreover, the Potency result in assay [17], in [11], in assay [13], in assay [14] and in assay [16] was “inactive” in each case. Further, the values for the max response in [12] (setting [19]) and in assay [12] (setting [20]) were 9.3% and 10.7%, respectively.
In the case of `N#CCCn1c(=O)cnc2cnc(Oc3ccccc3)nc21`, the Potency was > 11.4 µM (inactive) in assay [1], 15.8 µM (active) in [3], > 9.22 µM (inactive) in assay [6] and > 46 µM (inactive) in assay [7]. The activity change, negative = inhibition is -16.3% (inactive) in assay [2], 11.7% (inactive) in [4] and 5.36% (inactive) in [12]. Further, the activity, negative = inhibition in assay [5] was -2.6% (inactive). For the same molecule, the outcome in assay [8] was inactive. Moreover, the max response in assay [12] (setting [19]) was 9.06%; in [12] (setting [20]), 13.1%. The Potency entry in assay [13], in assay [14], in assay [15] and in assay [16] was “inactive” in each case.
In the case of `CC(=O)NCCNc1ncnc2ccc(-c3c(C)noc3C)cc12`, the Potency in [1] was > 11.4 µM (inactive); in [3], 15.8 µM (active); in assay [7], > 46 µM (inactive); in [18], 3.16 µM (active); in assay [13], 7.08 µM (active); in assay [14], 7.08 µM (active). Moreover, the activity change, negative = inhibition is 12.8% (inactive) in [2] and 3.36% (inactive) in assay [12]. Besides, the activity, negative = inhibition in [5] was -17.9% (inactive). Moreover, the molecule was called inactive in assay [8]. For the same molecule, the Potency result in assay [17], in assay [10], in [15] and in assay [16] was “inactive” each time. Moreover, the max response came out at 28.8% in assay [12] (setting [19]) and 29.5% in assay [12] (setting [20]).
